# Measurements as given in PubChem BioAssay AID435022 (Sanford-Burnham Center for Chemical Genomics, 2010).
# Among all 330,000 compounds or so, about 1,100 (0.33%) were called active. This is one part of a sample in which actives are shown more often than they occur. Unmarked numbers belong to inactive results. Rule as the data show it: active = inhibition above about 35%; inactive = the rest.
# Assay: inhibitors of PMA/ionomycin-induced NF-kB reporter, 697 cells, primary screen, B-cell NF-kB inhibitor project, cell-based, luminescence, uHTS (AID 435022)
# Settings: 697 B-cell NF-kB luciferase reporter, 16 h, at 4 µM, hits give high values
row,SMILES,inhibition
1,COc1ccc(NC(=O)c2sccc2SCC#N)cc1,0.298%
2,O=C(Nc1ccc(C(F)(F)F)cc1)c1cccc(-n2cnnn2)c1,-26.7%
3,C=CCn1c(C)cc(C2=NNC(=NCC)SC2)c1C,37.3% (active)
4,O=C(CNC(=O)Cc1ccccc1)NCC(=O)OCC(=O)c1ccccc1Cl,12.5%
5,CCCn1c(=NC(C)=O)c(C(=O)OCC)cc2c(=O)n3ccccc3nc21,4.14%
6,Cc1ccc(O)c(NC(=O)COc2cc(C)ccc2C)c1,40.5% (active)
7,Cc1ccc(C)n1-c1ccncc1,8.79%
8,COC(=O)c1c(NC(=O)COC(=O)[C@@H](NS(=O)(=O)c2ccccc2)C(C)C)sc2c1CCC2,10.3%
9,CC1(C)Cc2c(cnn2-c2cccc(F)c2)C(NC(=O)c2cc[n+]([O-])cc2)C1 (configuration not stated),-12.6%
10,COc1ccc(CNC(=O)CNC(=O)c2sc3ccccc3c2Cl)cc1OC,35% (active)
11,COC1(C2=NCCN2)COc2ccccc2O1 (configuration not stated),17.1%
12,COc1ccc(C(=O)n2nc(-c3ccc(C)cc3)nc2N)cc1OC,7.38%
13,CCCCCCCCCCOC(=O)C[N+](C)(C)CC1CCCCC1O (configuration not stated),10.5%
14,CCOc1ccc(C(C)NC(=O)CN2C(=O)NC3(CCCCC3)C2=O)cc1OCC (configuration not stated),-6.42%
15,CN1CCN(CCCCOc2ccccc2-c2ccccc2)CC1,-15%
16,Cc1cccc(C(=O)Nc2ccc(Oc3cnccn3)cc2)c1,-6.59%
17,CCOc1ccccc1C1CC(c2ccc(Cl)cc2)Nc2nc(N)nn21 (configuration not stated),-1.91%
18,O=C(Nc1cccnc1)c1cc([N+](=O)[O-])ccc1Cl,12.2%
19,O=C(C1CCC1)N1CCc2cc(S(=O)(=O)NCc3cccnc3)ccc21,-30.3%
20,Cc1onc(-c2c(F)cccc2Cl)c1C(=O)OCC(=O)N1C(C)CCCC1C (configuration not stated),-2.55%
21,CC(=O)c1cnc(SCC(=O)O)nc1C,10%
22,O=C(c1ccco1)N1CCN(CC(=O)N(C2CCCCC2)C2CCS(=O)(=O)C2)CC1 (configuration not stated),-18.1%
23,CCc1ccc(CNC(=O)CCc2nc(-c3cccs3)no2)cc1,-6.74%

row,SMILES,inhibition
1,CCOC(=O)C1CCN(C(=O)CSc2cc(=O)n(C)c3ccccc23)CC1,25%
2,COc1cccc(Oc2ccc(N)cc2)c1,-22.3%
3,CCOc1cc(C(=O)N2CCc3cc(OC)c(OC)cc3C2)ccc1OC(F)F,39.7% (active)
4,COc1ccc2[nH]c(C(=O)N/N=C/c3cc(OC)c(OC)c(OC)c3)cc2c1,-5.61%
5,CCOc1ccc(NC(=O)CN(C)C(=O)c2cccc(S(=O)(=O)N3CCCC3)c2)cc1OCC,10.1%
6,O=C(O)CCn1c(O)c(C=C2N=c3ccccc3=N2)sc1=S,55.2% (active)
7,CN(C)CCCn1c(SCCN2C(=O)c3ccccc3C2=O)nc2ccccc2c1=O,-8.89%
8,CC1CCCCN1C(=O)Cn1c(=O)oc2cc(S(=O)(=O)N3CCCCC3)ccc21 (configuration not stated),4.87%
9,C=CCSc1nc(N)cc(=O)[nH]1,36.8% (active)
10,O=C(NCCCN1CCOCC1)c1cc(-c2cccc(O)c2)on1,14.1%
11,C[C@@]12C(=O)N(c3cccc(Br)c3)C(=O)N1[C@H](c1ccc(Cl)cc1)[C@@H]1C(=O)N(C3CCCCC3)C(=O)[C@@H]12,-15.6%
12,O=C(Cn1cnc2ccccc2c1=O)NNC(=O)c1ccccc1F,1.67%
13,O=C(C1CCCN(S(=O)(=O)c2ccc([N+](=O)[O-])cc2)C1)N1CCCCC1 (configuration not stated),-4.88%
14,O=c1oc(-c2ccccc2NS(=O)(=O)c2ccc(Cl)cc2)nc2ccccc12,6.5%
15,C/C=C(/C)C(=O)OC1Cc2c(ccc3ccc(=O)oc23)OC1(C)C (configuration not stated),47.2% (active)
16,COCCNC(=O)C1CCN(C(=O)C2CC(=O)N(c3ccc(C)cc3)C2)CC1 (configuration not stated),-0.961%
17,COc1ccc(CNC(=O)c2ccc(Br)s2)cc1OC,-2.07%
18,O=C(NOCc1ccccc1)c1cccc([N+](=O)[O-])c1,-12.3%
19,CCNC(=O)CCc1nc(-c2ccc(C(C)(C)C)cc2)no1,87.2% (active)
20,Cc1ccccc1C(=O)NNC(=O)CN1C(=O)c2ccccc2C1=O,8.67%
21,Cc1cc(C(=O)CSc2nc(N)cc(=O)[nH]2)c(C)n1-c1cccc(F)c1,-32.2%
22,CC(C)(C)c1cnnn1-c1ccc([N+](=O)[O-])cc1,12.8%
23,Cc1ccc(NC(=O)CSc2nnc(CNC(=O)c3ccccc3F)o2)cc1,0.808%

row,SMILES,inhibition
1,CC1CCN(C(NC(=O)c2ccco2)C(=O)c2ccccc2)CC1 (configuration not stated),-1.98%
2,COc1ccc(CNC(=O)[C@@H]2CC=C[C@@H]3CCN(C4CC4)C(=O)[C@@H]32)cc1,37.2% (active)
3,O=C(O)COc1ccc(-c2nccc(-c3cccs3)n2)cc1,73.8% (active)
4,CN(C)S(=O)(=O)c1ccc(N2CCCC2)c(C(=O)Nc2ccc(Br)cc2F)c1,9.57%
5,CNC(=O)c1csc(Cc2c(Cl)sc3ccc(Cl)cc23)n1,-20.2%
6,COc1ccc(C(=O)CSc2n[nH]c(N)n2)cc1,4.97%
7,O=C(O)c1n[nH]nc1-c1ccccc1,14.7%
8,CN(C)C(=O)CCc1ccc2c3c([nH]c2c1)[C@]1(CCC2CCCC2)[C@@H](C(=O)N2CCOCC2)C[C@H](CC(=O)NCc2ccco2)C(=O)N1CC3,13.5%
9,Cc1cc(C)nc(N2CCC(C(=O)Nc3ccc4c(c3)OCCO4)CC2)n1,-5.99%
10,O=C(CN1C(=O)c2ccccc2S1(=O)=O)N1CCc2ccccc21,62.7% (active)
11,CC(=O)c1nc2ccccc2n1Cc1ccccc1,3.31%
12,CCOc1ccc(C(=O)CCC(=O)NC2=NCCS2)cc1,21.2%
13,COc1ccc(-c2cc(C(=O)NCCCN3CCOCC3)no2)cc1,28.1%
14,CC(=O)c1nc(N2C(=O)C3CC=C(C)CC3C2=O)sc1C (configuration not stated),23.1%
15,S=C(c1ccc(-c2ccccc2)o1)N1CCCCC1,-134%
16,Cn1nc(C(F)(F)F)cc1-c1ccc(/C=C(\C#N)C(=O)c2cccc(C(F)(F)F)c2)s1,-34.9%
17,CC(=O)Nc1ccc(S(=O)(=O)NC2(C(F)(F)F)C(=O)Nc3c2c(=O)[nH]c(=O)n3Cc2ccccc2)cc1 (configuration not stated),3.75%
18,CCOC(=O)c1c(C)n(C)c2ccc(OC)c(NS(=O)(=O)CC)c12,-4.31%
19,COc1ccc(CNc2nc(NCc3ccc(OC)cc3)c3ncn(C4CCCC4)c3n2)cc1,-55.3%
20,N=c1n(CCc2ccccc2)c2ccccc2n1Cc1ccccc1F,-56.4%
21,O=C(NCCCN1CCOCC1)c1cc(-c2ccc(Cl)cc2)on1,46.3% (active)
22,Cc1ccc(/C=C2/SC(=S)N(CCC(=O)NCCCN3CCOCC3)C2=O)cc1,-16.3%
23,CC(C)(C)c1ccc(OC2=CS(=O)(=O)c3ccccc32)cc1,-29.9%

row,SMILES,inhibition
1,O=C(Nc1ccc2c(c1)OCO2)C1CC(c2c(F)cccc2Cl)=NO1 (configuration not stated),10.7%
2,Cc1cc(C(=O)O)c(S(C)(=O)=O)s1,4.07%
3,Cc1ccccc1Cn1c2ccccc2c2cnn(CC(=O)NCc3ccco3)c(=O)c21,-4.9%
4,COc1cc(F)c(C2=CC(=O)CC(C)(C)C2)cc1F,4.27%
5,Cn1c(CCCOc2ccc(Cl)cc2Cl)n[nH]c1=S,-42.5%
6,O=Cc1c(NCCCN2CCCC2=O)c2ccccc2[nH]c1=O,4.36%
7,CC1CCCN(C(=O)CN2C(=O)c3ccccc3S2(=O)=O)C1 (configuration not stated),-17.2%
8,Cn1c(=O)cc(SCC(=O)N2CCCC2)c2cc(Cl)ccc21,52.4% (active)
9,COc1cc(/C=C2/SC(=S)N(Cc3ccccc3)C2=O)cc(OC)c1O,18.2%
10,COc1ccc(S(=O)(=O)N2CCN(C(=O)c3cccs3)CC2)cc1OC,10.3%
11,Cc1ccc(C)c(OCC(=O)NNC(=O)C2CCC2)c1,0.932%
12,O=c1cc(-c2ccccc2)nc(N2CCCCC2)[nH]1,11.5%
13,CCc1ccnc(NC(=O)Nc2ccc(OCc3ccccc3)cc2)c1,6.55%
14,COc1ccc(CCNC(=S)N2CCN(S(=O)(=O)c3ccc(F)cc3)CC2)cc1,-1.95%
15,COC(=O)c1ccccc1NC(=O)C1CC(=O)N(c2ccc(OC)cc2)C1 (configuration not stated),2.44%
16,O=C1/C(=C/c2ccc(F)cc2)SC(=S)N1CCCC(=O)N1CCCCC1CCO (configuration not stated),-3.3%
17,Cc1[nH][nH]c(=O)c1C(c1ccc(-c2ccc(Cl)cc2)o1)c1c(C)[nH][nH]c1=O,15.2%
18,O=C(O)C1=C[C@H](c2cccs2)C[C@H](OCCCCO)O1,27.6%
19,CC1CCN(S(=O)(=O)c2ccc3c(c2)n(C)c(=O)n3C)CC1,7.77%
20,C[C@@H]1O[C@@H](OC[C@H]2O[C@@H](Oc3c(-c4ccc(O)cc4)oc4cc(O)cc(O)c4c3=O)[C@H](O)[C@@H](O)[C@@H]2O)[C@H](O)[C@H](O)[C@H]1O,3.19%
21,COc1ccc(C(=O)n2nc(-c3ccc(Cl)cc3)nc2N)cc1OC,39.3% (active)
22,O=C(Cc1ccccc1)N1CCN(S(=O)(=O)c2ccc([N+](=O)[O-])cc2)CC1,4.38%
23,CC(C)C[C@@H](N)c1nnc(SCC(=O)c2ccc(Cl)cc2)o1,67.6% (active)
